# In article PMC8384837, “Expanding the binding specificity for RNA recognition by a PUF domain”:
# Where a chain is given by its changes, count along the chain named.
# Tests used:
# Test in all cases: yeast three-hybrid, YBZ-1, SC-Leu-His + 0.5 mM 3-AT, 4 days
# Conditions in all cases: tags: N-Gal4 AD-HA kept; label: inside an RPR1-promoter hybrid RNA with tandem MS2 sites; ssRNA
# [1] = target: PUM1 PUF domain R5-NSV (Homo sapiens, UniProt Q14671 828-1176, C1007N;R1008S;Q1011V)
# How it was run: (§1)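 Pumilio-1 PUF domain libraries, randomized at the three base-contacting residues of each repeat, were co-expressed with matching RNA elements from a centromeric plasmid in strain YBZ-1, which carries a LexA–MS2 coat fusion and a HIS3 reporter. Transformants grew for four days on SC-Leu (input) or on SC-Leu-His + 0.5 mM 3-AT (selection), and the repeat regions were PCR-amplified and Illumina-sequenced. The interaction score is the log change in variant frequency from input to selection. That logarithm is base 2, with a pseudocount of 1 where a variant was absent.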
# [2] = target: PUM1 PUF domain R5-KLE (Homo sapiens, UniProt Q14671 828-1176, C1007K;R1008L;Q1011E)
# How it was run: as §1
# [3] = target: PUM1 PUF domain R5-DCR (Homo sapiens, UniProt Q14671 828-1176, C1007D;R1008C;Q1011R)
# How it was run: as §1
# [4] = target: PUM1 PUF domain R3-RAT (Homo sapiens, UniProt Q14671 828-1176, C935R;R936A;Q939T)
# How it was run: as §1
# [5] = target: PUM1 PUF domain R1-KTS (Homo sapiens, UniProt Q14671 828-1176, S863K;R864T;Q867S)
# How it was run: as §1
# [6] = target: PUM1 PUF domain R8-SHR (Homo sapiens, UniProt Q14671 828-1176, N1122S;Y1123H;Q1126R)
# How it was run: as §1
# [7] = target: T1, PUM1 PUF domain R6-CFF (Homo sapiens, UniProt Q14671 828-1176, N1043C;Y1044F;Q1047F)
# T1 sequence: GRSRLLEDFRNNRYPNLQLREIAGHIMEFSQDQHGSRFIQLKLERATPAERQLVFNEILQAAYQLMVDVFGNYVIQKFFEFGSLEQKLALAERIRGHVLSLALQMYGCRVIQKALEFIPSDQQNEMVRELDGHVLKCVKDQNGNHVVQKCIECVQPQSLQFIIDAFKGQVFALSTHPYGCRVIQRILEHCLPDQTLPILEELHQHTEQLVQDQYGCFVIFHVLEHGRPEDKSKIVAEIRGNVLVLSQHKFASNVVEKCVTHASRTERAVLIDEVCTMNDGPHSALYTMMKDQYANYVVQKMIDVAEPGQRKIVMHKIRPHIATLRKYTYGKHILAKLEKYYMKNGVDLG
# How it was run: as §1
# [8] = target: PUM1 PUF domain R2-NFP (Homo sapiens, UniProt Q14671 828-1176, Y900F;Q903P)
# How it was run: as §1
# [9] = target: PUM1 PUF domain R5-SRT (Homo sapiens, UniProt Q14671 828-1176, C1007S;Q1011T)
# How it was run: as §1
# [10] = target: T2, PUM1 PUF domain R6-NYW (Homo sapiens, UniProt Q14671 828-1176, Q1047W)
# T2 sequence: T1 sequence with C216N, F217Y, F220W
# How it was run: as §1
sequence,measurement,setting,value
GGCUAGAACUAGUGGAUCCCCCGGCGCCCGGCGGCUCGAGCCCGGGUAAGUGUUAAUAGUCUGCAUGCCGCCGGGCGCCAUGCCUGCAGGUCGACUCUAGAAAACAUG,binding signal,[1],2.21 log2 enrichment (interaction score)
same,binding signal,[2],2.51 log2 enrichment (interaction score)
GGCUAGAACUAGUGGAUCCCCCGGCGCCCGGCGGCUCGAGCCCGGGUAAGUGUCAAUAGUCUGCAUGCCGCCGGGCGCCAUGCCUGCAGGUCGACUCUAGAAAACAUG,binding signal,[3],2.94 log2 enrichment (interaction score)
same,binding signal,[2],5.37 log2 enrichment (interaction score)
GGCUAGAACUAGUGGAUCCCCCGGCGCCCGGCGGCUCGAGCCCGGGUAAGUGUAAUUAGUCUGCAUGCCGCCGGGCGCCAUGCCUGCAGGUCGACUCUAGAAAACAUG,binding signal,[4],3.26 log2 enrichment (interaction score)
GGCUAGAACUAGUGGAUCCCCCGGCGCCCGGCGGCUCGAGCCCGGGUAAGUGUGAAUAGUCUGCAUGCCGCCGGGCGCCAUGCCUGCAGGUCGACUCUAGAAAACAUG,binding signal,[1],0.18 log2 enrichment (interaction score)
GGCUAGAACUAGUGGAUCCCCCGGCGCCCGGCGGCUCGAGCCCGGGUAAGUGUAAAUCGUCUGCAUGCCGCCGGGCGCCAUGCCUGCAGGUCGACUCUAGAAAACAUG,binding signal,[5],4.91 log2 enrichment (interaction score)
GGCUAGAACUAGUGGAUCCCCCGGCGCCCGGCGGCUCGAGCCCGGGUAAGCGUAAAUAGUCUGCAUGCCGCCGGGCGCCAUGCCUGCAGGUCGACUCUAGAAAACAUG,binding signal,[6],3.61 log2 enrichment (interaction score)
GGCUAGAACUAGUGGAUCCCCCGGCGCCCGGCGGCUCGAGCCCGGGUAAGUGUAAAUAGUCUGCAUGCCGCCGGGCGCCAUGCCUGCAGGUCGACUCUAGAAAACAUG,binding signal,[7],4.85 log2 enrichment (interaction score)
same,binding signal,[6],4.08 log2 enrichment (interaction score)
same,binding signal,[8],2.11 log2 enrichment (interaction score)
same,binding signal,[9],3.34 log2 enrichment (interaction score)
same,binding signal,[10],2.24 log2 enrichment (interaction score)
